PubChem BioAssay
Calls of active or inactive are those of the source. Unless noted, the rule behind the calls is not given here.

Key:
[1] = anti-His antibody binders, primary screen, artefact control for SMM control protein annotation, biochemical, small-molecule microarray, 635 nm fluorescence (AID 1128); settings: anti-His Alexa647 antibody binding, higher = more signal;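 note: score merges feature fluorescence with signal-to-noise for each printed compound spot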
[2] = system: Human papillomavirus type 1a E7 protein (residues 1-88); test: HPV1a E7 small-molecule binders, primary screen, biochemical, small-molecule microarray, residues 1-88, 635 nm (AID 1129); settings: small-molecule microarray binding, fluorescence 635 nm; higher = more signal
[3] = target: Focal adhesion kinase 1 (Homo sapiens) (UniProt Q05397); test: small-molecule microarray binders of FAK, primary screen, biochemical, 635/667 nm fluorescence, BSA, DTT (AID 1130); settings: PTK2 binding, 635 nm fluorescence, higher = more signal;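 note: composite of spot emission at 667 nm and signal to noise over triplicate slides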
[4] = system: Fibrinogen (Alexa647-labelled); test: fibrinogen binders on compound microarrays, profiling panel, artefact control for SMM control-protein annotation, biochemical, small-molecule microarray, 635/667 nm fluorescence (AID 1131); settings: fibrinogen-A647 binding fluorescence, higher = more signal;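 note: z-score merges 667 nm fluorescence with per-spot signal-to-noise over triplicate slides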
[5] = target: Follistatin (Homo sapiens) (UniProt P19883); test: follistatin binders on small-molecule microarrays, primary screen, biochemical, small-molecule microarray, 635/667 nm fluorescence (AID 1132); settings: FST binding, 635 nm fluorescence, higher = more signal
[6] = target: Fibroblast growth factor 2 (Homo sapiens) (UniProt P09038); test: FGF2 binders on small-molecule microarrays, primary screen, biochemical, small-molecule microarray, 635/667 nm fluorescence (AID 1133); settings: small-molecule microarray binding, FGF2, fluorescence 635/667; higher = more signal
[7] = mitochondrial membrane potential change in A549 cells, profiling panel, cell-based, JC-1 fluorescence, basal, 24 h, 100 nL (AID 1138); settings: higher = more signal;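 note: A549 lung adenocarcinoma cells under basal conditions with no added stimulus; test concentration not given here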
Lefty1 = Lefty1 binders on small-molecule microarrays, primary screen, biochemical, small-molecule microarray, 635/667 nm fluorescence (AID 1139); settings: small-molecule microarray binding, fluorescence 635/667; higher = more signal
[8] = system: wheat germ agglutinin (Triticum aestivum), Alexa647-labelled; test: wheat germ agglutinin binders on compound microarrays, profiling panel, artefact control for SMM control-protein annotation, biochemical, small-molecule microarray, 635/667 nm fluorescence (AID 1140); settings: WGA-A647 binding, 635 nm fluorescence, higher = more signal;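 note: score merges 667 nm feature emission with signal to noise over triplicate slides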
[9] = target: Luciferin 4-monooxygenase (Photinus pyralis) (UniProt P08659); test: firefly luciferase enzyme inhibitors, primary screen, biochemical, luminescence, purified enzyme, 2006 set (AID 1141); settings: SteadyGlo luminescence, 30 min, higher = more signal, called active from +8 up or from −8 down;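 note: cell-free assay with purified firefly luciferase at 100 ng per well in PBS; test concentration not given here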
[10] = system: Wnt5a (protein binding on small-molecule microarray); test: Wnt5a binders on small-molecule microarray, primary screen, biophysical, 635/667 nm fluorescence (AID 1142); settings: 635 nm fluorescence, higher = more signal;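 note: fluorescence read at 667 nm with signal to noise per printed feature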
[11] = cell viability in Huh7 cells, primary screen, cytotoxicity control for HCV replication inhibitor project, CellTiter-Glo luminescence, basal, 48 h (AID 1143); settings: Huh7 HCV replicon, higher = more signal, called active from +8 up or from −8 down;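 note: Huh7 hepatoma cells carrying a hepatitis C replication reporter with no stimulus; test concentration not given here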
[12] = P. aeruginosa biofilm formation inhibitors, primary screen, PAO1 strain, BacTiter-Glo luminescence, LB-PBS (AID 1144); settings: 12 h, higher = more signal
[13] = CREB reporter modulators without forskolin, primary screen, cell-based, PC12, CRE-LacZ reporter, unstimulated (AID 1145); settings: no forskolin, luminescence, 4.5 h, higher = more signal, called active from +8 up or from −8 down
[14] = CREB reporter modulators under forskolin, primary screen, cell-based, PC12, CRE-LacZ reporter, forskolin-stimulated (AID 1146); settings: luminescence, 4.5 h, higher = more signal, called active from +8 up or from −8 down;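 note: PC12 cells with 6xCRE LacZ reporter stimulated by forskolin 10 µM; beta-galactosidase reporter signal reflecting CREB driven transcription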
[15] = target: Streptavidin (Streptomyces avidinii) (UniProt P22629); test: streptavidin binders on small-molecule microarray, primary screen, artefact control for SMM compound annotation, biophysical, 635/667 nm fluorescence (AID 1147); settings: streptavidin binding, higher = more signal;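 note: signal reflects streptavidin binding to arrayed compounds as a control protein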
[16] = small-molecule binders of probe aInhba, primary screen, biochemical, small-molecule microarray, 635/667 nm fluorescence (AID 1148); settings: higher = more signal;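 note: score merges 667nm spot fluorescence with signal-to-noise for antibody binding to printed compounds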
Torsin-1A (Homo sapiens) [17] = target: Torsin-1A (Homo sapiens) (UniProt O14656); test: torsin A binders from cell lysate, primary screen, small-molecule microarray, wild-type, 635/667 nm (AID 1149); settings: COS7 hTOR1A-WT lysate, 635 nm fluorescence, higher = more signal
Torsin-1A (Homo sapiens) [18] = target: Torsin-1A (Homo sapiens) (UniProt O14656); test: small-molecule binders of mutant TOR1A in lysate, primary screen, cell lysate, small-molecule microarray, COS7 lysate, 635/667 nm fluorescence (AID 1150); settings: COS7 hTOR1A mutant lysate, 635 nm fluorescence, higher = more signal;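 note: score pools 667 nm emission and signal to noise measuring lysate protein binding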
[19] = system: Sonic hedgehog protein (Shh); test: small-molecule binders of Shh protein, primary screen, biochemical, small-molecule microarray, 635/667 nm fluorescence (AID 1151); settings: small-molecule microarray binding, 635 nm fluorescence; higher = more signal;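 note: Shh protein binding to compounds spotted on small-molecule microarray slides; score combines spot fluorescence intensity with signal-to-noise across triplicate slides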

Focal adhesion kinase 1 (Homo sapiens), sequence (Q05397 whole entry, looked up): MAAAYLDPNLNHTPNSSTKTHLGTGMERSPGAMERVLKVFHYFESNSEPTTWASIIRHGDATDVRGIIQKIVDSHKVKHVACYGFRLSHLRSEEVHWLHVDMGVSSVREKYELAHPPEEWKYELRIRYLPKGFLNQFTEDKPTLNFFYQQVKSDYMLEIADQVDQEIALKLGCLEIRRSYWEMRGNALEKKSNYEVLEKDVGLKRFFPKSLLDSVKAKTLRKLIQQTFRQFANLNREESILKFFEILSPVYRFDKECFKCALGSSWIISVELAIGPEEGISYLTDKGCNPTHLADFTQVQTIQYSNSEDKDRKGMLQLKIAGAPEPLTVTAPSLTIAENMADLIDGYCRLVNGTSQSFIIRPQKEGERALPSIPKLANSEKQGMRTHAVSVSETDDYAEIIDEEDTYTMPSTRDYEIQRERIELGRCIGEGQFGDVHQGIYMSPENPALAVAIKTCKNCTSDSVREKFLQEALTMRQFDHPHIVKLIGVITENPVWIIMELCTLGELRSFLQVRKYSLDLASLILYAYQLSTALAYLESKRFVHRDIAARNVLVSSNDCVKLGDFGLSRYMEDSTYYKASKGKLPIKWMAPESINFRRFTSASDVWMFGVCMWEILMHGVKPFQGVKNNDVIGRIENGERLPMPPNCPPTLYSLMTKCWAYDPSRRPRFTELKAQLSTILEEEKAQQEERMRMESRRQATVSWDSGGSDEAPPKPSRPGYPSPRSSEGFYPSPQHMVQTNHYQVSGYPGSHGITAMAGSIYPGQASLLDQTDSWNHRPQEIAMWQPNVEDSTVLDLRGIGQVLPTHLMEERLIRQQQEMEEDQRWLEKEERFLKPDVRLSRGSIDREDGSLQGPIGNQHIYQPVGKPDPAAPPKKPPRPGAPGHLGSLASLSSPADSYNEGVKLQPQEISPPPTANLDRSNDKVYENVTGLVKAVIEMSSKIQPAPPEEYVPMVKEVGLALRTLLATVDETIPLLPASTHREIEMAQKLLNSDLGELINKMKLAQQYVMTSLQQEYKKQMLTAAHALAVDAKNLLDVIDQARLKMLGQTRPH
Luciferin 4-monooxygenase (Photinus pyralis), sequence (P08659 whole entry, looked up): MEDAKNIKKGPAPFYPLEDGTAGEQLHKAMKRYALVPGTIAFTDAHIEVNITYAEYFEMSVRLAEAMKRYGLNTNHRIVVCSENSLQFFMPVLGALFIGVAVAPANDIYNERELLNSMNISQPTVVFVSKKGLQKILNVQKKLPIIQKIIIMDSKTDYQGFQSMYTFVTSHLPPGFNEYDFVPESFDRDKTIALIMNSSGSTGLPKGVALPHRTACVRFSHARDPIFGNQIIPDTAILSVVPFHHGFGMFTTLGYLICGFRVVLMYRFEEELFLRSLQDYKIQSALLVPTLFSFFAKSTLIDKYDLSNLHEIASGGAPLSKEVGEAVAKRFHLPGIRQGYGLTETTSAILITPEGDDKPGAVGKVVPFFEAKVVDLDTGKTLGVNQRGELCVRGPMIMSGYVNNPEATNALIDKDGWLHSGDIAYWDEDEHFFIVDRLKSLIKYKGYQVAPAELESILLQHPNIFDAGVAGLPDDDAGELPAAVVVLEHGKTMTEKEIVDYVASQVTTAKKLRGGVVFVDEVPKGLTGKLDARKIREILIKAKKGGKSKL
Fibroblast growth factor 2 (Homo sapiens), sequence (P09038 whole entry, looked up): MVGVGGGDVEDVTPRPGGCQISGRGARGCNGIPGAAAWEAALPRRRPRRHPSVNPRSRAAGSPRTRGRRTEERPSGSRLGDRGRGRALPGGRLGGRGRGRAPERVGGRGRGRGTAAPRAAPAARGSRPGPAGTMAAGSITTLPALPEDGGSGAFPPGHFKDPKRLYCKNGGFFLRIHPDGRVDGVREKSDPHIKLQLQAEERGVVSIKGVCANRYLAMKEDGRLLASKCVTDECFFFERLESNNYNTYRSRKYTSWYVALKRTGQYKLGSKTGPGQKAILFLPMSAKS
Torsin-1A (Homo sapiens), sequence (O14656 whole entry, looked up): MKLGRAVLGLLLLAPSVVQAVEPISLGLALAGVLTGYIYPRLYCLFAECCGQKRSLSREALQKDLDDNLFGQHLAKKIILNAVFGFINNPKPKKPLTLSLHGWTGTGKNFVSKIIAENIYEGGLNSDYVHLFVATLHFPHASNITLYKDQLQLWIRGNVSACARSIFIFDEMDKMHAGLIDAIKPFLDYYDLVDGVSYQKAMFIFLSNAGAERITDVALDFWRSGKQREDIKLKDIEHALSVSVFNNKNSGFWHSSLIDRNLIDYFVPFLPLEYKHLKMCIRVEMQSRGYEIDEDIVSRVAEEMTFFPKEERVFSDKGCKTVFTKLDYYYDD
Follistatin (Homo sapiens), sequence (P19883 whole entry, looked up): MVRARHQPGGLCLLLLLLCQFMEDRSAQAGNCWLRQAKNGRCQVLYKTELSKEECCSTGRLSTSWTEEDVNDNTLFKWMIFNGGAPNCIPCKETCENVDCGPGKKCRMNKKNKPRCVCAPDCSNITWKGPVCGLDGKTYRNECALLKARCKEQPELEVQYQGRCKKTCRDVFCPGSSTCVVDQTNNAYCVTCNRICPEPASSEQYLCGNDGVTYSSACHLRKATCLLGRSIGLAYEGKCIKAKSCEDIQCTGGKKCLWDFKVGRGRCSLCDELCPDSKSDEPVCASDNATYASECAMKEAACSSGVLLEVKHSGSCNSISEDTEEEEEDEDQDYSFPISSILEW
Streptavidin (Streptomyces avidinii), sequence (P22629 whole entry, looked up): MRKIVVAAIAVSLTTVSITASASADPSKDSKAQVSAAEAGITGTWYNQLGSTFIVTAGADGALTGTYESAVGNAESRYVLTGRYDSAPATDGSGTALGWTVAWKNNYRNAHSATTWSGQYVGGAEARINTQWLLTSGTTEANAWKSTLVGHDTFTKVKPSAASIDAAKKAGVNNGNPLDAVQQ

Row | Structure (SMILES) | composite z-score [1] | composite z-score [2] | composite z-score [3] | composite z-score [4] | composite z-score [5] | composite z-score [6] | z-score [7] | composite z-score (Lefty1) | composite z-score [8] | z-score [9] | composite z-score [10] | z-score [11] | z-score [12] | z-score [13] | z-score [14] | composite z-score [15] | composite z-score [16] | composite z-score (Torsin-1A (Homo sapiens) [17]) | composite z-score (Torsin-1A (Homo sapiens) [18]) | composite z-score [19]
1 | C=CCC(OC(C)=O)[C@@H]1[C@@H](N(Cc2ccc(-c3ccccc3)cc2)C(=O)Cc2ccc(OC)cc2)c2cc(OCCCO)ccc2N1C(=O)c1ccc2ccccc2c1 (stereo not given in full) | -0.365 | -0.168 | -0.0078 | 0.186 | 0.458 | 0.338 | 0.865 | 0.146 | 0.266 | 0.161 (inactive) | -0.0966 | -1.35 (inactive) | 0.832 (inactive) | 1.37 (inactive) | 0.385 (inactive) | 1.14 | -0.153 | -0.137 | -0.451 | 0.234
2 | CCCCCCc1nc(Cc2cc(OC)c(OC)c(OC)c2)c(C)c2c1[Si](C(C)C)(C(C)C)OC2 | 0.0303 | 0.127 | -0.38 | -0.24 | 0.281 | 0.444 | 0.374 | 0.267 | 0.108 | -0.123 (inactive) | 0.0854 | -3.36 (inactive) | -1.44 (inactive) | 0.367 (inactive) | -0.634 (inactive) | -0.0336 | 0.0275 | 0.246 | 0.0486 | 0.372
3 | CCOC(=O)C1=CCC(c2cccn2C(=O)OC(C)(C)C)N(S(=O)(=O)c2ccc(C)cc2)C1 (stereo not given) | 1.86 | 1.21 | 0.42 | 0.827 | 1.13 | 0.433 | 1.22 | 0.498 | 1.2 | -0.997 (inactive) | 0.0845 | -4.35 (inactive) | 0.0401 (inactive) | 0.136 (inactive) | 19.4 (active) | 1.99 | 0.18 | 0.0444 | 0.461 | 0.157
4 | COC(=O)c1c2oc(c1C(=O)OC)C(=O)N[C@H](Cc1ccccc1)Cn1cc(nn1)C1(CCCCC1)NC(=O)N[C@H](CO)CC2 | 0.633 | -0.594 | 0.714 | -0.252 | -0.328 | 0.94 | -0.318 | 0.114 | 0.722 | 0.181 (inactive) | 0.075 | 0.0261 (inactive) | -0.72 (inactive) | 8.64 (active) | 0.334 (inactive) | -0.626 | 0.161 | 0.3 | 0.29 | 1.52
5 | CC(C)Cc1ccc(CN2CC[C@@H](NC(=O)c3ccccc3)C2)cc1 | 0.44 | -1.55 | -0.144 | 0.411 | -0.0213 | -0.382 | 1.81 | 0.247 | 0.0191 | 0.525 (inactive) | -0.36 | -2.65 (inactive) | 0.241 (inactive) | 3.31 (inactive) | 0.603 (inactive) | -0.238 | -0.157 | 0.205 | 0.134 | -0.0199
6 | C=CCNC(=O)[C@@H]1[C@H]2C(=O)O[C@H](c3ccccc3)[C@H](c3ccccc3)N2[C@H](c2ccc(O)cc2)[C@@]12C(=O)Nc1ccc(C#CC3=CCCCC3)cc12 | 0.844 | 1.18 | 0.721 | 0.668 | 1.24 | 0.494 | 0.22 | 1.43 | 1.06 | -0.806 (inactive) | 0.779 | -4.01 (inactive) | -0.909 (inactive) | 0.119 (inactive) | -0.679 (inactive) | 1.72 | 1.05 | 0.857 | 0.975 | 2.03
7 | COc1cc(Cc2cc3c(c(CCc4ccccc4)n2)[Si](C(C)C)(C(C)C)O[C@H]3c2ccccc2)cc(OC)c1OC | -0.133 | -1.36 | -0.114 | 0.0047 | 0.214 | -0.392 | -1.64 | -0.261 | -0.192 | -0.0946 (inactive) | -0.0786 | -4.48 (inactive) | 0.626 (inactive) | 0.875 (inactive) | 0.992 (inactive) | 0.537 | 0.182 | 0.707 | -0.0236 | -0.418
8 | CCCCC(=C=CC[C@H](O)c1cccc(OCCO)c1)C[C@H](O)c1cc(Cl)cc(Cl)c1O | 0.172 | 0.559 | -0.0043 | 0.489 | 1.11 | 0.272 | 0.691 | 1.46 | 0.749 | -0.677 (inactive) | 0.252 | -0.705 (inactive) | -0.915 (inactive) | 1.66 (inactive) | 0.0904 (inactive) | 0.428 | -0.0675 | 0.437 | 0.906 | 1.84
9 | COc1cc(CO)cc(I)c1O[C@H]1C=C(C(=O)NCCO)C[C@@H](N(CCN2CCOCC2)C(=O)C2CCCO2)[C@@H]1O (stereo not given in full) | 0.0704 | 0.413 | 0.192 | -0.0246 | 0.132 | 0.144 | 1.48 | 0.159 | -0.139 | -0.91 (inactive) | -0.103 | 0.0418 (inactive) | -0.137 (inactive) | 0.497 (inactive) | -1.04 (inactive) | -0.0582 | -0.256 | 0.404 | 0.0245 | -0.203
10 | C=CC[C@]1(C(N)=O)N=C(c2ccc(OCCCO)cc2)O[C@H]1c1ccccc1N=[N+]=[N-] | 1.98 | 0.766 | -0.336 | 0.753 | 1.12 | 0.812 | 1.62 | -0.0005 | 0.762 | -14.1 (active) | 0.423 | -1.05 (inactive) | 0.348 (inactive) | 0.432 (inactive) | -1.81 (inactive) | 0.489 | 0.0857 | 0.534 | 1.62 | 0.0211
